Measurements reported in PubChem BioAssay (EPA / NIEHS).
The source made the active and inactive calls. The calls were made as follows: active = hit-call score of the fitted dose curve at least 0.9, where 1 is the maximum; inactive = score below 0.9.

Key:
Conditions in all cases: mRNA level, 48 h; actives raise or lower the signal
[1] = read-out: Cytochrome P450 7A1 (Homo sapiens) (UniProt P22680); assay: LTEA_HepaRG_CYP7A1: Life Technologies and Expression Analysis (LTEA) Assay for Cytochrome P450 7A1 (CYP7A1) using HepaRG (AID 2283496)
Method in brief: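 HepaRG, 48 h exposure, 8-pt half-log series from 100 uM, 0.5% DMSO vehicle, duplicates. Readout: TaqMan qRT-PCR mRNA vs three housekeeping genes; bidirectional curve fit against DMSO baseline.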

[2] = read-out: Glutathione S-Transferase (GSTA2), GSTA2 (gene 2939); assay: LTEA_HepaRG_GSTA2: Life Technologies and Expression Analysis (LTEA) Assay for Glutathione S-Transferase (GSTA2) using HepaRG (AID 2283497)
Method in brief: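 qRT-PCR readout of GSTA2 transcript, normalized to three housekeeping genes, fitted bidirectionally against 0.5% DMSO baseline. Differentiated HepaRG cells received compound for 48 h at 8 concentrations (top 100 uM, half-log steps).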

[3] = read-out: Glutamate-cysteine ligase catalytic (GCLC), GCLC (gene 2729); assay: LTEA_HepaRG_GCLC: Life Technologies and Expression Analysis (LTEA) Assay for Glutamate-cysteine ligase catalytic (GCLC) using HepaRG (AID 2283498)
Method in brief: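 HepaRG, 48 h exposure, 8-pt half-log series from 100 uM, 0.5% DMSO vehicle; TaqMan qRT-PCR for GCLC mRNA, housekeeping-normalized; bidirectional curve fit vs DMSO baseline.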

[4] = read-out: growth arrest and DNA damage 45 (GADD45G), GADD45G (gene 10912); assay: LTEA_HepaRG_GADD45G: Life Technologies and Expression Analysis (LTEA) Assay for growth arrest and DNA damage 45 (GADD45G) using HepaRG (AID 2283499)
Method in brief: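 Gain or loss of GADD45G mRNA, quantified by TaqMan qRT-PCR against three housekeeping genes, is fitted in both directions relative to 0.5% DMSO. Human HepaRG cultures receive test chemical for 48 h at up to 100 uM.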

[5] = read-out: Glutamate-cysteine ligase regulatory (GCLM), GCLM (gene 2730); assay: LTEA_HepaRG_GCLM: Life Technologies and Expression Analysis (LTEA) Assay for Glutamate-cysteine ligase regulatory (GCLM) using HepaRG (AID 2283500)
Method in brief: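 GCLM expression quantified by qRT-PCR, normalized to three housekeeping genes, after 48 h chemical treatment of HepaRG cells in duplicate at 8 concentrations (top 100 uM, half-log steps, 0.5% DMSO). Changes fitted both directions against vehicle.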

[6] = read-out: Glutathione S-transferase M3 (GSTM3), GSTM3 (gene 2947); assay: LTEA_HepaRG_GSTM3: Life Technologies and Expression Analysis (LTEA) Assay for Glutathione S-transferase M3 (GSTM3) using HepaRG (AID 2283501)
Method in brief: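 HepaRG, plated 48 h, then serum-free induction medium; test chemical 48 h, duplicate; 100 uM top, half-log x8, 0.5% DMSO. Read-out: GSTM3 mRNA (TaqMan qRT-PCR, Fluidigm array). Bidirectional fit vs DMSO.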

[7] = read-out: Heat shock 70 kDa protein 1 (HSPA1A), gene 3303; assay: LTEA_HepaRG_HSPA1A: Life Technologies and Expression Analysis (LTEA) Assay for Heat shock 70 kDa protein 1 (HSPA1A) using HepaRG (AID 2283502)
Method in brief: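 HSPA1A expression measured by qRT-PCR with ACTB/GAPDH/POLR2A normalization; curves fitted in both directions relative to DMSO vehicle. Exposure: 48 h in HepaRG cells, duplicate 8-point half-log series from 100 uM, 0.5% DMSO, serum-free induction medium.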

[8] = read-out: Hypoxia-inducible factor 1-alpha (Homo sapiens) (UniProt Q16665); assay: LTEA_HepaRG_HIF1A: Life Technologies and Expression Analysis (LTEA) Assay for Hypoxia-inducible factor 1 (HIF1A) Trancription factor using HepaRG (AID 2283503)
Method in brief: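 HIF1A transcript level read by qRT-PCR (ACTB, GAPDH, POLR2A normalization) after 48 h chemical exposure of HepaRG cultures. Eight half-log concentrations, top 100 uM, 0.5% DMSO vehicle, duplicates; bidirectional curve fit against DMSO baseline.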

HGF (gene 3082) = assay: LTEA_HepaRG_HGF: Life Technologies and Expression Analysis (LTEA) Assay for Hepatocyte Growth Facto (HGF) using HepaRG (AID 2283505)
Method in brief: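 Read-out is HGF transcript level by qRT-PCR, normalized to three housekeeping genes, fitted bidirectionally against 0.5% DMSO vehicle. Human HepaRG cells received test chemicals for 48 h at up to 100 uM.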

[9] = read-out: Insulin Like Growth Factor 1 (IGF1), IGF1 (gene 3479); assay: LTEA_HepaRG_IGF1: Life Technologies and Expression Analysis (LTEA) Assay for Insulin Like Growth Factor 1 (IGF1) using HepaRG (AID 2283506)
Method in brief: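 Expression measured by TaqMan qRT-PCR on a Fluidigm array, with three housekeeping genes for normalisation, after 48 h treatment of HepaRG cells. Top concentration 100 uM with half-log steps, 0.5% DMSO vehicle, bidirectional fit.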

[10] = read-out: Intercellular Adhesion Molecule 1 (ICAM1), ICAM1 (gene 3383); assay: LTEA_HepaRG_ICAM1: Life Technologies and Expression Analysis (LTEA) Assay for Intercellular Adhesion Molecule 1 (ICAM1) using HepaRG (AID 2283507)
Method in brief: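 Readout is qRT-PCR mRNA level, normalized to three housekeeping genes and fitted bidirectionally against 0.5% DMSO vehicle. Human HepaRG cultures received compound for 48 h, top concentration 100 uM with half-log dilutions.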

[11] = read-out: Insulin-like growth factor-binding protein 1 (IGFBP1), IGFBP1 (gene 3484); assay: LTEA_HepaRG_IGFBP1: Life Technologies and Expression Analysis (LTEA) Assay for Insulin-like growth factor-binding protein 1 (IGFBP1) using HepaRG (AID 2283508)
Method in brief: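 Thawed HepaRG cells are plated for 48 h, switched to serum-free induction medium, then dosed in duplicate for another 48 h (100 uM top, half-log steps). Lysates in RLT go to qRT-PCR, and gain or loss of signal is fitted relative to vehicle.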

[12] = read-out: Interleukin 6 (IL6), IL6 (gene 3569); assay: LTEA_HepaRG_IL6: Life Technologies and Expression Analysis (LTEA) Assay for Interleukin 6 (IL6) using HepaRG (AID 2283509)
Method in brief: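 qRT-PCR read-out of IL6 transcript, normalized to three housekeeping genes, after 48 h chemical exposure of HepaRG cells; 8-point half-log series, top 100 uM, 0.5% DMSO vehicle. Bidirectional curve fitting against DMSO baseline.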

[13] = read-out: Interleukin 6 Receptor (IL6R), IL6R (gene 3570); assay: LTEA_HepaRG_IL6R: Life Technologies and Expression Analysis (LTEA) Assay for Interleukin 6 Receptor (IL6R) using HepaRG (AID 2283510);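 as to AC50: differentiated human HepaRG liver cells in serum-free induction medium; TaqMan qRT-PCR signal normalized to ACTB GAPDH and POLR2A housekeeping genes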
Method in brief: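 IL6R transcript level by qRT-PCR after 48 h chemical exposure (8-point, half-log, max 100 uM, 0.5% DMSO vehicle) of HepaRG cells in serum-free induction medium. Normalized to three housekeeping genes; curves fitted in both directions relative to DMSO.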

[14] = read-out: Potassium channel subfamily K member 1 (KCNK1), KCNK1 (gene 3775); assay: LTEA_HepaRG_KCNK1: Life Technologies and Expression Analysis (LTEA) Assay for Potassium channel subfamily K member 1 (KCNK1) using HepaRG (AID 2283511)
Method in brief: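 HepaRG, 48 h exposure, 8-pt half-log series top 100 uM, 0.5% DMSO vehicle, duplicates. Readout: KCNK1 transcript by qRT-PCR (Fluidigm array), housekeeping-normalized; bidirectional curve fit relative to DMSO baseline.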

[15] = read-out: JUN Transcription Factor, JUN (gene 3725); assay: LTEA_HepaRG_JUN: Life Technologies and Expression Analysis (LTEA) Assay for JUN Transcription Factor using HepaRG (AID 2283513)
Method in brief: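 mRNA measured by TaqMan qRT-PCR after 48 h chemical exposure of HepaRG cultures; normalization to three housekeeping genes. Duplicate eight-point half-log curves from 100 uM in 0.5% DMSO; gain or loss fitted against DMSO baseline.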

[16] = read-out: Lipase C (LIPC), LIPC (gene 3990); assay: LTEA_HepaRG_LIPC: Life Technologies and Expression Analysis (LTEA) Assay for Lipase C (LIPC) using HepaRG (AID 2283514)
Method in brief: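 HepaRG, 48 h exposure, 8-pt half-log series from 100 uM in 0.5% DMSO, duplicates. Readout: LIPC mRNA by Fluidigm qRT-PCR, housekeeping-normalized (ACTB/GAPDH/POLR2A). Gain or loss fitted bidirectionally against DMSO baseline.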

[17] = read-out: 3-Hydroxy-3-Methylglutaryl-CoA Synthase 2 (HMGCS2), HMGCS2 (gene 3158); assay: LTEA_HepaRG_HMGCS2: Life Technologies and Expression Analysis (LTEA) Assay for 3-Hydroxy-3-Methylglutaryl-CoA Synthase 2 (HMGCS2) using HepaRG (AID 2283504)
Method in brief: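 HepaRG, plated 48 h then switched to serum-free induction media; cmpd 8-pt, max 100 uM, 1/2-log, 0.5% DMSO, n=2, 48 h. HMGCS2 mRNA by Fluidigm TaqMan qRT-PCR, ACTB/GAPDH/POLR2A norm; bidirectional fit vs DMSO.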

[18] = read-out: Keratin 19 (KRT19), KRT19 (gene 3880); assay: LTEA_HepaRG_KRT19: Life Technologies and Expression Analysis (LTEA) Assay for Keratin 19 (KRT19) using HepaRG (AID 2283512)
Method in brief: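 KRT19 transcript levels, measured by Fluidigm qRT-PCR against three housekeeping genes, are fitted for gain or loss of signal relative to DMSO. Human HepaRG cells receive test chemicals (top 100 uM, half-log steps, 0.5% DMSO) for 48 hours.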

[19] = read-out: Lipoprotein lipase (LPL), LPL (gene 4023); assay: LTEA_HepaRG_LPL: Life Technologies and Expression Analysis (LTEA) Assay for Lipoprotein lipase (LPL) using HepaRG (AID 2283515)
Method in brief: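 HepaRG, 48 h exposure, 8-pt half-log dilutions from 100 uM, 0.5% DMSO vehicle, duplicates; qRT-PCR (Fluidigm array) of LPL mRNA vs housekeeping genes; bidirectional curve fit relative to DMSO baseline.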

Measured: AC50

Hypoxia-inducible factor 1-alpha (Homo sapiens), sequence (Q16665 whole entry, looked up): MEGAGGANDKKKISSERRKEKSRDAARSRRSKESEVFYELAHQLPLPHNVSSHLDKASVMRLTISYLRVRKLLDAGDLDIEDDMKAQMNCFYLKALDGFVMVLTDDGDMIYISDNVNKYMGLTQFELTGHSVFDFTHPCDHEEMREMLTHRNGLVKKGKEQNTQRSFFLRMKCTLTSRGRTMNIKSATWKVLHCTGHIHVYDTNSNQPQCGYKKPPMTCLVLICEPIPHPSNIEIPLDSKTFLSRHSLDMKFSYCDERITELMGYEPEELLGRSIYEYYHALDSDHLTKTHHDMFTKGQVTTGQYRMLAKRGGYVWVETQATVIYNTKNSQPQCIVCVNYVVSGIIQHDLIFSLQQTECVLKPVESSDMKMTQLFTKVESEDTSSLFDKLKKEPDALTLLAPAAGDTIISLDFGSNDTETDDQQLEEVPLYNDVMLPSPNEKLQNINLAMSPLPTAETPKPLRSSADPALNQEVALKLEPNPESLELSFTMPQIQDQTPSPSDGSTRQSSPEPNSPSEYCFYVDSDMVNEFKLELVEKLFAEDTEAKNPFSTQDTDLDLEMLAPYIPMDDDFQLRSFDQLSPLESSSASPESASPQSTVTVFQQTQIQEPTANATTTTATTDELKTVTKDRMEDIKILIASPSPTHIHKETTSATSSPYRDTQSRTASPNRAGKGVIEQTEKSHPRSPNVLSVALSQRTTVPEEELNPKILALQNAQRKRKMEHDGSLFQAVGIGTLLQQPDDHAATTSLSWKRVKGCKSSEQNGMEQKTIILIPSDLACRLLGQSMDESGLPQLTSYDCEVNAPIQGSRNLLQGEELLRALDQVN

CCOC(=O)CC(SP(=O)(OC)OC)C(=O)OCC (stereo unspecified)
active: [1] 50 µM
not listed: [17] | [18] | [19]
inactive: all other assays above

CNC(=O)ON=C(C)SC
not listed: [15] | [18] | [19]
inactive: all other assays above

Cc1ccn2nc(S(=O)(=O)Nc3c(F)cccc3F)nc2n1
not listed: [18] | [19]
inactive: all other assays above

CCc1cnc(C2=NC(C)(C(C)C)C(=O)N2)c(C(=O)O)c1 (stereo unspecified)
not listed: [5]
inactive: all other assays above

CN(C)[C@@H]1C(=O)C(C(N)=O)=C(O)[C@@]2(O)C(=O)C3=C(O)c4c(O)cccc4[C@@](C)(O)[C@H]3[C@H](O)[C@@H]12
not listed: [8] | [15] | [17] | [18]
inactive: all other assays above

CCOP(=S)(Oc1cnc(C(C)(C)C)nc1)OC(C)C (stereo unspecified)
active: [1] 4.63 µM | [17] 14 µM | [9] 44.6 µM | [13] 25.1 µM | [16] 18.8 µM
not listed: [15] | [18] | [19]
inactive: all other assays above

O=C(O)c1cc(Oc2ccc(C(F)(F)F)cc2Cl)ccc1[N+](=O)[O-]
active: [17] 50 µM
not listed: [9] | [19]
inactive: all other assays above

CCCSP(=O)(OCC)SCCC
active: [1] 22.1 µM | [9] 27.7 µM
not listed: [15] | [18] | [19]
inactive: all other assays above

Cc1nn(-c2cc(NS(C)(=O)=O)c(Cl)cc2Cl)c(=O)n1C(F)F
not listed: [9] | [15] | [18] | [19]
inactive: all other assays above

C#CCC1=C(C)C(OC(=O)C2C(C=C(C)C)C2(C)C)CC1=O (stereo unspecified)
active: [9] 71 µM
not listed: [17] | [18]
inactive: all other assays above

CNc1cnn(-c2cccc(C(F)(F)F)c2)c(=O)c1Cl
active: [1] 21.4 µM | [3] 28 µM | [5] 30.1 µM | [9] 36.9 µM | [11] 17.4 µM | [12] 50 µM
not listed: [15] | [17] | [18] | [19]
inactive: all other assays above

CSc1nnc(C(C)(C)C)c(=O)n1N
not listed: [15] | [18]
inactive: all other assays above

CCCOc1nn(C(=O)NS(=O)(=O)c2ccccc2C(=O)OC)c(=O)n1C
not listed: [15] | [18] | [19]
inactive: all other assays above

CCCOCC(=Nc1ccc(Cl)cc1C(F)(F)F)n1ccnc1
active: [1] 30.6 µM | [2] 35 µM | [3] 91 µM | [7] 81.9 µM | [8] 87.3 µM | [9] 12.1 µM | [10] 88.2 µM | [12] 85.7 µM | [13] 66.4 µM | [18] 12 µM | [15] 73.1 µM | [16] 15.8 µM
inactive: [4] | [5] | [6] | HGF (gene 3082) | [14]
